# Measured values as given in article PMC4552634, “A New Set of Chemical Starting Points with Plasmodium falciparum Transmission-Blocking Potential for Antimalarial Drug Discovery” (PLoS ONE, 2015).
# Read-outs that look alike come from different tables or passages of the source. Among all 13,000 compounds or so, about 3,200 (25%) showed an effect of 50% or more. The list shows a part of the results.
# Test system: P. falciparum stage V gametocytes
# Parameters: BacTiter-Glo ATP luminescence viability of purified stage V gametocytes in 384-well plates, per cent inhibition versus DMSO
# Conditions: 48 h, 5 µM, inhibitor
SMILES,% Inhibition,% Inhibition (% Inhibition)
CC(C)CCNC(=O)C1Cc2c([nH]c3ccc(Br)cc23)C2(CCN(CCc3ccccc3)CC2)N1 (centres unmarked) [TCMDC-141179],47.91%,
CCCOc1ccc(N2C(N)=NC(N)=NC2(C)C)cc1 [TCMDC-137702],-17.71%,
COCc1ccccc1C(=O)NCCOc1cc(C)cc(C)c1 [TCMDC-134843],-15.71%,
N=C(N)c1ccc(Nc2nccc(Nc3nc(-c4ccccc4)cs3)n2)cc1 [TCMDC-136090],-20.73%,
Cc1[nH]c2c(C)cccc2c1C1CCN(CCC2CCN(C(=O)/C=C/c3ccc(Cl)c(Cl)c3)CC2)CC1 [TCMDC-139803],38.01%,
Cc1ccc(N(CCC(=N)N)Cc2ccccc2)cc1 [TCMDC-132096],26.05%,
Cc1cc(C2CCN(CCCCNC(=O)c3ccc(NC(=O)c4ccc(Cl)cc4)cc3)CC2)c(C)cc1OCc1cccnc1 [TCMDC-138318],-16.74%,
C#CCCOc1ccc2ccccc2c1CNCCCCCCNCc1c(OCCC#C)ccc2ccccc12 [TCMDC-137832],106.3%,
COc1ccc(CN(C)CCCOc2ccc(NC(=O)C=Cc3ccc(C(C)(C)C)cc3)cc2)cc1OC [TCMDC-138277],-85.5%,
O=C(/C=C/c1cccc2ccccc12)NCCCCCN1CCC(c2c[nH]c3ccccc23)CC1 [TCMDC-139208],101.3%,
Cc1[nH]c2ccccc2c(=O)c1Br [TCMDC-137427],12.8%,
Cc1ccc(NC(=O)c2ccc(NCCCN(C)Cc3ccccc3)c([N+](=O)[O-])c2)cc1F [TCMDC-125686],12.99%,
c1cc(Nc2nc(-c3ccc(-c4csc(Nc5ccncc5)n4)cc3)cs2)ccn1 [TCMDC-139725],127.3%,
Cc1[nH]c(C)c(-c2ccc(Cl)cc2Cl)c(=O)c1Br [TCMDC-137428],6.285%,
CC=CC1CCNC(C(O)c2ccnc3ccc(OC)cc23)C1 (centres unmarked) [TCMDC-132000],38.01%,
Cc1cc(OCC2CCN(c3ccc(C(=O)NC4CC4)cn3)CC2)ccc1F [TCMDC-134031],14.38%,
O=C(Nc1cc(Cl)cc(Cl)c1)N[C@H]1CCN(CCCCCNC(=O)C2CC2c2ccc(Cl)c(Cl)c2)C1 (stereo partly drawn) [TCMDC-136273],86.02%,
CC(C)C[C@H](NC(=O)c1cc2ccccc2s1)C(=O)N[C@H]1CCN(Cc2ccc(OC3CCN(C)C3)c(Cl)c2)C1 (stereo partly drawn) [TCMDC-140293],19.83%,
CCCN(CCC)S(=O)(=O)c1ccc(C(=O)N2CCC(C(=O)OCC)CC2)cc1 [TCMDC-139301],16.88%,
CC(=O)Nc1ccc(CN2CCC(N(C)c3cc(NC(=O)c4ccc(F)cc4)ccn3)CC2)cc1 [TCMDC-134983],-11.33%,
Nc1cnc(C#Cc2cc3ncnc(N(CCN4CCOCC4)c4ccc(OCc5cccc(F)c5)c(Cl)c4)c3s2)cn1 [TCMDC-134752],42.15%,
COc1ccc(/C=C/C(=O)N2CCc3cc4nccc(N5CCN6CCC[C@H]6C5)c4cc32)cc1 [TCMDC-140046],-29.41%,

SMILES,% Inhibition,% Inhibition (% Inhibition)
Cc1cccc2[nH]c(-c3cccc(-c4cccc(CN5CCC(CO)CC5)c4)c3)nc12 [TCMDC-133131],-22.3%,
CC(C)Cn1cc2c(ccc3nc(N)nc(N)c32)n1 [TCMDC-137969],-46.77%,
COc1cc(CCN(C)Cc2ccc(OC)c(OC)c2)ccc1NC(=O)c1cccc2c(=O)c3cccc(F)c3[nH]c12 [TCMDC-131854],37.94%,
N#Cc1ccc(C(=O)Nc2ccc(-c3cccc(CN4CCCC4)c3)cc2)cc1 [TCMDC-132668],1.206%,
CC(C)c1ccc(N(CC(=O)N/N=C/c2ccc(C(F)(F)F)cc2)S(=O)(=O)c2ccc(C(F)(F)F)cc2)cc1 [TCMDC-135354],13.17%,
CN(c1ccc(F)cc1)S(=O)(=O)c1ccc(Cl)c(C(=O)Nc2cccc(C#N)c2)c1 [TCMDC-123717],11.84%,
CCCCCCn1c2c(c(=N)c3c1CCC3)CCCC2 [TCMDC-124215],19.97%,
COc1ccc2c(NN=Cc3cccc(F)c3)cc(C)nc2c1 [TCMDC-142085],106.9%,
CCOc1cc(N)c2nc3ccc([N+](=O)[O-])cc3cc2c1 [TCMDC-138134],64.78%,
CC(C)[C@H](NC(=O)c1c(CN2CCC(N3CCCCC3)CC2)c(-c2ccccc2)nc2cc(O)ccc12)c1ccccc1 [TCMDC-140676],20.63%,
CN(C)c1ccc(Br)c(Br)c1 [TCMDC-137228],-4.164%,
Cc1cccc2nc(-c3cccc(-c4ccc(CNCc5ccc(S(C)(=O)=O)cc5)cc4)c3)[nH]c12.O=C(O)C(F)(F)F [TCMDC-132898],-16.63%,
Fc1ccc(OC2CN(c3nccc(NCc4ccccc4Cl)n3)C2)cc1 [TCMDC-135110],91.97%,
COc1cc(C(=O)NC2CCN(Cc3ccccc3)CC2)ccc1-c1cc2cc(Cl)c(Cl)cc2[nH]1 [TCMDC-141286],1.884%,
Cn1nc(-c2ccccc2F)c2cc(C(=O)NC3CCN(Cc4ccccc4)CC3)sc21 [TCMDC-123582],63.05%,
O=C(c1cc(-c2ccccc2O)on1)N1CCN(C(c2ccccc2)c2ccccc2)CC1 [TCMDC-125470],18.53%,
CCC(CC(NCCCCNC(=O)c1ccc(NC(=O)c2ccc(Cl)cc2)cc1)c1ccccc1)c1ccccc1OC (centres unmarked) [TCMDC-138580],,-0.1612%
COc1cc(Nc2nccc(N3CCC(NS(=O)(=O)c4ccc(NC(C)=O)cc4)CC3)n2)cc(OC)c1OC [TCMDC-133634],-31.03%,
CN1CCN(c2ccc(CNc3ccc4ncc(-c5ccc(OC(F)(F)F)cc5)n4n3)cc2)CC1 [TCMDC-136689],-0.7792%,
Cc1noc(C)c1-c1cccc(CNCc2cccc(-c3cccc(-c4nc5cc(C(F)(F)F)ccc5[nH]4)c3)c2)c1.O=C(O)C(F)(F)F [TCMDC-133053],-28.51%,
Cc1ccc(C(=O)Nc2ccc(Nc3ccnc4cc(-c5ccccn5)ccc34)cc2O)cc1 [TCMDC-138205],115.7%,
CCCCN(CCCC)CCNC(=O)c1ccc(-c2nc3ccc(Cl)cc3[nH]2)c(OCC)c1 [TCMDC-140909],-44.96%,

SMILES,% Inhibition,% Inhibition (% Inhibition)
O=C(Cn1c(CCc2cccc(F)c2F)cc(=O)c2cccnc21)N(CCCn1ccnc1)Cc1ccc(-c2ccc(C(F)(F)F)cc2)cc1 [TCMDC-141469],1.607%,
N#Cc1ccc2c(c1)CCN(CCC1CCC(NC(=O)/C=C/c3cccc4cc[nH]c34)CC1)CC2 (centres unmarked) [TCMDC-139671],-14.99%,
COc1ccc(-c2cccc(NC(=O)c3ccc(F)cc3)c2)cc1CNC(C)C [TCMDC-132608],77.83%,
COCCCNc1sc(S(=O)(=O)c2ccccc2)nc1S(=O)(=O)c1ccc(C)cc1 [TCMDC-125275],-13.04%,
O=C(CCc1c[nH]cn1)Nc1cccc(-c2ccc(-c3nc4ccccc4[nH]3)s2)c1 [TCMDC-132152],-14.42%,
O=C(CC1CCCCC1)NCC(NCCCNc1cc(=O)c2ccccc2[nH]1)c1cc(Br)cc(Br)c1 (centres unmarked) [TCMDC-140315],-37.31%,
CC1CCC(NCc2ccc3c(CNC4CCC(C)CC4)c(O)ccc3c2O)CC1 (centres unmarked) [TCMDC-137587],-63.23%,
COc1ccc2c(NN=Cc3cccnc3)ccnc2c1 [TCMDC-142029],1.197%,
CC(C)(C)c1ccc(/C=C/C(=O)NCCCCCN2CCC(c3c[nH]c4ccccc34)CC2)cc1 [TCMDC-139247],18.04%,
O=C(NC1CCN(Cc2ccccc2)CC1)c1cc(-c2cccnc2)nc2ccc(Cl)cc12 [TCMDC-125223],-0.2191%,
Oc1ccc(CCNc2nc(NCCCOc3cccc(CN4CCCCC4)c3Cl)nc(N3CCNCC3)n2)cc1 [TCMDC-134045],-20.8%,
CCOc1ccc(C(C)NC(=O)c2ccc(OC)c(Br)c2)cc1OCC (centres unmarked) [TCMDC-124876],88.58%,
Cc1[nH]c(C)c(-c2ccc(-c3ccccc3F)nc2)c(=O)c1Br [TCMDC-135926],66.81%,
CCCN1CCC(c2c[nH]c3ccc(NC(=O)Nc4cccc(Cl)c4Cl)cc23)CC1 [TCMDC-139182],-83.82%,
CC(C)(C)C(=O)Nc1c(-c2cc(=O)oc3cc4c(cc23)CCC4)oc2ccccc12 [TCMDC-125081],76.3%,
CC(Cc1ccc(NC(=O)c2ccc(NCCc3ccccc3)cc2)cc1)NCCc1cccc(Cl)c1 (centres unmarked) [TCMDC-139832],47.1%,
COc1ccccc1C1CCN(C2CCC(NC(=O)/C=C/c3ccc(F)c(F)c3)CC2)CC1 (centres unmarked) [TCMDC-133493],-77.67%,
O=C(NCCN1CCOCC1)c1ccc(CNC(=O)c2ccc(O)c(-c3ccc(Cl)c(Cl)c3)c2)cc1 [TCMDC-140852],5.208%,
Cc1cc(N(C)CCCN(C)C)nc(Nc2ccc(Cl)cc2)n1 [TCMDC-136887],28.42%,
CC(C)CNCc1ccc(-c2ccc(CN(C(=O)Nc3ccccc3)C3CCN(Cc4ccccc4)CC3)cc2)cc1 [TCMDC-140598],108.5%,
NC1=NC2(CCCC2)C(c2ccc(Cl)c(Cl)c2)C(N)=N1 (stereo not drawn) [TCMDC-137490],18.93%,
